# Screen size: about 5,500 compounds; about 2,000 (36%) were called active. Another 18% or so got no clear call; they are omitted. This is one part of the list. Values without a mark were called inactive. No stated cut-off is given here; in the data, active means normalized growth mostly below about 0.91 (no sharp cut-off); inconclusive means no clear call, values can overlap the other calls; inactive means mostly above about 0.92.
# Test: chemical genetic growth profiling, strain panel (AID 1159580);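 further: tested at 20 µM; growth read once vehicle control cultures reached saturation at 30 °C; 1 = growth at the plate median or of vehicle wells; lower values mean less growth of the strain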
# Settings: growth OD
compound,measurement,setting,value
CC(C)N(C(=O)CCl)c1ccccc1,normalized growth,"S. cerevisiae deletion strains, locus YJR043C, strain POL32, active compounds read low",1.03
same,normalized growth,"S. cerevisiae deletion strains, locus YJR075W, strain HOC1, active compounds read low",1.04
same,normalized growth,"S. cerevisiae deletion strains, locus YKL009W, strain mrt4, active compounds read low",1.02
same,normalized growth,"S. cerevisiae deletion strains, locus YKL068W, active compounds read low",1.04
same,normalized growth,"S. cerevisiae deletion strains, locus YKL085W, strain MDH1 (second series), active compounds read low",1.03
same,normalized growth,"S. cerevisiae deletion strains, locus YKL085W, strain MDH1, active compounds read low",1.03
same,normalized growth,"S. cerevisiae deletion strains, locus YKL160W, strain elf1, active compounds read low",0.974
same,normalized growth,"S. cerevisiae deletion strains, locus YKL190W, strain CNB1, active compounds read low",1.03
same,normalized growth,"S. cerevisiae deletion strains, locus YKR001C, strain vps1, active compounds read low",1.07
same,normalized growth,"S. cerevisiae deletion strains, locus YKR026C, strain gcn3, active compounds read low",1.01
same,normalized growth,"S. cerevisiae deletion strains, locus YKR091W, strain srl3, active compounds read low",1.01
same,normalized growth,"S. cerevisiae deletion strains, locus YLL001W, strain dnm1, active compounds read low",0.992
same,normalized growth,"S. cerevisiae deletion strains, locus YLL026W, active compounds read low",1.01
same,normalized growth,"S. cerevisiae deletion strains, locus YLL041C, strain sdh2, active compounds read low",1.02
same,normalized growth,"S. cerevisiae deletion strains, locus YLR027C, strain aat2, active compounds read low",1.01
same,normalized growth,"S. cerevisiae deletion strains, locus YLR039C, strain RIC1, active compounds read low",1.2
same,normalized growth,"S. cerevisiae deletion strains, locus YLR058C, strain SHM2, active compounds read low",1.03
same,normalized growth,"S. cerevisiae deletion strains, locus YLR102C, strain apc9, active compounds read low",1
same,normalized growth,"S. cerevisiae deletion strains, locus YLR221C, strain rsa3, active compounds read low",1
same,normalized growth,"S. cerevisiae deletion strains, locus YLR258W, strain gsy2, active compounds read low",0.978
same,normalized growth,"S. cerevisiae deletion strains, locus YLR262C, strain YPT6 (second series), active compounds read low",1.14
same,normalized growth,"S. cerevisiae deletion strains, locus YLR262C, strain YPT6, active compounds read low",1.21
same,normalized growth,"S. cerevisiae deletion strains, locus YLR268W, strain sec22, active compounds read low",1.02
same,normalized growth,"S. cerevisiae deletion strains, locus YLR320W, strain mms22, active compounds read low",0.97
same,normalized growth,"S. cerevisiae deletion strains, locus YLR330W, strain CHS5, active compounds read low",1.02
same,normalized growth,"S. cerevisiae deletion strains, locus YLR342W, strain FKS1 (second series), active compounds read low",0.989
same,normalized growth,"S. cerevisiae deletion strains, locus YLR342W, strain FKS1, active compounds read low",1.03
same,normalized growth,"S. cerevisiae deletion strains, locus YLR357W, strain rsc2, active compounds read low",1.18 [resistant] (active)
same,normalized growth,"S. cerevisiae deletion strains, locus YLR370C, strain arc18, active compounds read low",1.03
same,normalized growth,"S. cerevisiae deletion strains, locus YLR371W, strain rom2, active compounds read low",1.01
same,normalized growth,"S. cerevisiae deletion strains, locus YLR384C, strain iki3, active compounds read low",1.01
same,normalized growth,"S. cerevisiae deletion strains, locus YLR418C, strain cdc73, active compounds read low",0.798 (active)
same,normalized growth,"S. cerevisiae deletion strains, locus YML016C, strain PPZ1, active compounds read low",0.996
same,normalized growth,"S. cerevisiae deletion strains, locus YML032C, strain rad52, active compounds read low",1.01
same,normalized growth,"S. cerevisiae deletion strains, locus YML120C, strain ndi1, active compounds read low",0.986
same,normalized growth,"S. cerevisiae deletion strains, locus YML124C, strain tub3, active compounds read low",1.02
same,normalized growth,"S. cerevisiae deletion strains, locus YMR058W, strain fet3, active compounds read low",1
same,normalized growth,"S. cerevisiae deletion strains, locus YMR078C, strain ctf18, active compounds read low",1.01
same,normalized growth,"S. cerevisiae deletion strains, locus YMR125W, strain sto1, active compounds read low",1.16 [resistant] (active)
same,normalized growth,"S. cerevisiae deletion strains, locus YMR129W, active compounds read low",1.01
same,normalized growth,"S. cerevisiae deletion strains, locus YMR205C, strain PFK2, active compounds read low",0.919
same,normalized growth,"S. cerevisiae deletion strains, locus YMR223W, strain ubp8, active compounds read low",1.02
same,normalized growth,"S. cerevisiae deletion strains, locus YMR231W, strain pep5, active compounds read low",0.992
same,normalized growth,"S. cerevisiae deletion strains, locus YMR263W, strain SAP30, active compounds read low",1.04
same,normalized growth,"S. cerevisiae deletion strains, locus YMR307W, strain GAS1, active compounds read low",0.99
same,normalized growth,"S. cerevisiae deletion strains, locus YNL067W, strain RPL9B, active compounds read low",1.04
same,normalized growth,"S. cerevisiae deletion strains, locus YNL071W, strain lat1, active compounds read low",0.922
same,normalized growth,"S. cerevisiae deletion strains, locus YNL128W, strain TEP1, active compounds read low",1.03
same,normalized growth,"S. cerevisiae deletion strains, locus YNL153C, strain GIM3, active compounds read low",1.03
same,normalized growth,"S. cerevisiae deletion strains, locus YNL209W, strain ssb2, active compounds read low",1.01
same,normalized growth,"S. cerevisiae deletion strains, locus YNL233W, strain BNI4, active compounds read low",1.03
same,normalized growth,"S. cerevisiae deletion strains, locus YNL248C, strain rpa49, active compounds read low",0.992
same,normalized growth,"S. cerevisiae deletion strains, locus YNL250W, strain rad50, active compounds read low",1.03
same,normalized growth,"S. cerevisiae deletion strains, locus YNL271C, strain bni1, active compounds read low",1.02
same,normalized growth,"S. cerevisiae deletion strains, locus YNL298W, strain CLA4, active compounds read low",1.03
same,normalized growth,"S. cerevisiae deletion strains, locus YNL307C, strain MCK1, active compounds read low",0.981
same,normalized growth,"S. cerevisiae deletion strains, locus YNL322C, strain KRE1 (second series), active compounds read low",1.04
same,normalized growth,"S. cerevisiae deletion strains, locus YNL322C, strain KRE1, active compounds read low",1.04
same,normalized growth,"S. cerevisiae deletion strains, locus YNR049C, strain mso1, active compounds read low",1.02
same,normalized growth,"S. cerevisiae deletion strains, locus YNR052C, strain pop2, active compounds read low",1.02
same,normalized growth,"S. cerevisiae deletion strains, locus YOL006C, strain TOP1, active compounds read low",1
same,normalized growth,"S. cerevisiae deletion strains, locus YOL012C, strain htz1",0.89
same,normalized growth,"S. cerevisiae deletion strains, locus YOL147C, strain pex11, active compounds read low",1
same,normalized growth,"S. cerevisiae deletion strains, locus YOR001W, strain rrp6, active compounds read low",0.983
same,normalized growth,"S. cerevisiae deletion strains, locus YOR061W, strain CKA2, active compounds read low",1.03
same,normalized growth,"S. cerevisiae deletion strains, locus YOR069W, strain VPS5, active compounds read low",1.01
same,normalized growth,"S. cerevisiae deletion strains, locus YOR070C, strain gyp1, active compounds read low",1.01
same,normalized growth,"S. cerevisiae deletion strains, locus YOR080W, strain dia2, active compounds read low",1.03
same,normalized growth,"S. cerevisiae deletion strains, locus YOR083W, strain WHI5, active compounds read low",0.976
same,normalized growth,"S. cerevisiae deletion strains, locus YOR106W, strain vam3, active compounds read low",0.958
same,normalized growth,"S. cerevisiae deletion strains, locus YOR136W, strain idh2, active compounds read low",1
same,normalized growth,"S. cerevisiae deletion strains, locus YOR144C, strain elg1, active compounds read low",1.02
same,normalized growth,"S. cerevisiae deletion strains, locus YOR184W, strain ser1, active compounds read low",1
same,normalized growth,"S. cerevisiae deletion strains, locus YOR265W, strain rbl2, active compounds read low",1.04
same,normalized growth,"S. cerevisiae deletion strains, locus YOR270C, strain vph1, active compounds read low",0.865
same,normalized growth,"S. cerevisiae deletion strains, locus YOR290C, strain snf2, active compounds read low",0.928
same,normalized growth,"S. cerevisiae deletion strains, locus YOR316C, strain cot1, active compounds read low",1.01
same,normalized growth,"S. cerevisiae deletion strains, locus YPL051W, strain arl3, active compounds read low",0.987
same,normalized growth,"S. cerevisiae deletion strains, locus YPL055C, strain LGE1, active compounds read low",1.03
same,normalized growth,"S. cerevisiae deletion strains, locus YPL078C, strain atp4, active compounds read low",0.973
same,normalized growth,"S. cerevisiae deletion strains, locus YPL106C, strain sse1, active compounds read low",1.14
same,normalized growth,"S. cerevisiae deletion strains, locus YPL240C, strain hsp82, active compounds read low",1
same,normalized growth,"S. cerevisiae deletion strains, locus YPL241C, strain CIN2, active compounds read low",1.02
same,normalized growth,"S. cerevisiae deletion strains, locus YPR119W, strain clb2, active compounds read low",1.01
same,normalized growth,"S. cerevisiae deletion strains, locus YPR141C, strain kar3, active compounds read low",1.03
same,normalized growth,"S. cerevisiae deletion strains, locus YPR163C, strain tif3, active compounds read low",1.03
same,normalized growth,"S. cerevisiae deletion strains, locus YPR167C, strain met16, active compounds read low",1.02
same,normalized growth,"S. cerevisiae deletion strains, strain wtn01, active compounds read low",1.02
same,normalized growth,"S. cerevisiae strains, strain wild type, active compounds read low",1.03

# — PubChem BioAssay AID1159580 (chemical genetic matrix, 2015)
